PubChem BioAssay (Tox21)
Inconclusive results are not listed. Calls of active or inactive are those of the source. Unless noted, calls follow the shape of the dose curve; as a rule, active = well fitted curve in the direction sought with a large enough effect in the repeat runs; inconclusive = weak or mixed curves; inactive = no such curve, though single readings can be large; an effect the other way counts as inactive or inconclusive.

How the values were obtained:
[1] = qHTS assay to identify small molecule agonists of the vitamin D receptor (VDR) signaling pathway - cell viability counter screen (AID 743224); settings: VDR-bla HEK293T viability, CellTiter-Glo luminescence, 16 h; series mostly up to 62.6 µM; also: nearly all actives have a fitted effect of over 50% in size
Procedure, shortened: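 Luminescence from CellTiter-Glo, read after 30 min at room temperature, reports viability of VDR-bla cells treated with compounds for 16 h at 37C in the wells used for the beta-lactamase FRET read.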

[2] = qHTS assay to identify small molecule antagonists of the vitamin D receptor (VDR) signaling pathway - cell viability counter screen (AID 743225); settings: VDR-bla HEK293T viability, CellTiter-Glo luminescence, 16 h; series mostly up to 61 µM; also: nearly all actives have a fitted effect of over 50% in size
Procedure, shortened: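 Viability counter screen run in the same wells as the beta-lactamase reporter assay: HEK 293T VDR-UAS-bla cells, 16 h compound exposure at 37C with 3 nM (final) 1-alpha,25-dihydroxyvitamin D3. CellTiter-Glo luminescence, 30 min, room temperature.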

[3] = qHTS assay to identify small molecule agonists of the NFkB signaling pathway (AID 1159509; active = well fitted curve in the direction sought with a large enough effect in the signal ratio in the repeat runs, not every such curve was filed as active; the % refers to the signal ratio); settings: NFkB-bla ME-180 cells, beta-lactamase FRET ratio, 5 h; series mostly up to 61 µM
Procedure, shortened: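 After overnight attachment, reporter cells received test compounds, DMSO or positive controls and were incubated 5 hr at 37 C. FRET substrate was then added for 1.5 hr at room temperature before dual-emission fluorescence reading.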

[4] = qHTS assay to identify small molecule agonists of the NFkB signaling pathway - cell viability counter screen (AID 1159515; calls by dose curve; also: nearly all actives have a fitted effect of over 55% in size); settings: NFkB-bla ME-180 viability, CellTiter-Glo luminescence, 5 h; series mostly up to 61 µM
Procedure, shortened: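 Luminescence from CellTiter-Glo (30 min, room temperature) gives viability, measured in the same wells as the beta-lactamase reporter read. Cells were NFkB-bla ME-180, 2,000 per well, treated 5 hr with compounds.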

[5] = qHTS assay to identify small molecule agonists of the endoplasmic reticulum stress response signaling pathway (AID 1159516; active = well fitted activation curve with a large enough effect in the signal ratio in the repeat runs, not every such curve was filed as active; the % refers to the signal ratio); settings: ESRE-bla HeLa, ER stress beta-lactamase reporter, 5 h; series mostly up to 61 µM
Procedure, shortened: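 Read-out is beta-lactamase cleavage of a FRET substrate (405 nm excitation; 460 and 530 nm emissions) in ESRE-bla HeLa cells after a 5 hr compound exposure at 37 C. Substrate incubation ran 2 hr at room temperature.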

[6] = qHTS assay to identify small molecule agonists of the endoplasmic reticulum stress response signaling pathway - cell viability counter screen (AID 1159517; calls by dose curve;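 also: HeLa cells carrying an ER stress response element beta-lactamase reporter; nearly all actives have a fitted effect of over 50% in size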); settings: ESRE-bla HeLa viability, CellTiter-Glo luminescence, 5 h; series mostly up to 61 µM
Procedure, shortened: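 Luminescence readout: CellTiter-Glo, 30 min RT, same wells as the ESRE-bla reporter read. HeLa ESRE-bla, 1,500 cells/well, o/n 37 C; cpd 5 hr 37 C/5% CO2.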

[7] = qHTS assay to identify small molecule antagonists of the retinoid-related orphan receptor gamma (ROR-gamma) signaling pathway - cell viability counter screen (AID 1159520); settings: Tet-on RORgamma CHO cells viability, ATP luminescence, 16 h; series mostly up to 92.4 µM; also: nearly all actives have a fitted effect of over 50% in size
Procedure, shortened: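 Tet-on ROR gamma CHO cells (1,000/well) were plated 4 hr, given compounds in DMSO for 2 hr at 37 C, then induced with 1 uM final doxycycline for 16 hr. Viability was read as ATP by CellTiter-Glo luminescence after 30 min.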

[8] = target: Nuclear receptor ROR-gamma (Homo sapiens) (UniProt P51449); assay: qHTS assay to identify small molecule antagonists of the retinoid-related orphan receptor gamma (ROR-gamma) signaling pathway (AID 1159521); settings: Tet-on RORgamma CHO cells, RORE-luciferase, 16 h; series mostly up to 92.4 µM
Procedure, shortened: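 Luminescence readout (ONE-Glo, 30 min RT) after 16 h doxycycline induction; loss of signal scored as antagonism. CHO cells with TET-inducible RORγ and RORE-LUC reporter; compounds added 2 h before 1 uM final doxycycline.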

[9] = qHTS assay to identify small molecule agonists of the AP-1 signaling pathway - cell viability counter screen (AID 1159525; calls by dose curve; also: nearly all actives have a fitted effect of over 55% in size); settings: ME-180 AP-1-bla cells viability, ATP luminescence, 5 h; series mostly up to 76.8 µM
Procedure, shortened: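 ME-180 AP-1-bla, 2500 cells/well, Opti-MEM + 0.5% dialyzed FBS; overnight 37 °C; cpd 15-pt titration, 5 h 37 °C; CellTiter-Glo 30 min RT; luminescence read; normalised to TOAB and DMSO controls.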

[10] = qHTS assay to identify small molecule agonists of the AP-1 signaling pathway (AID 1159526; calls by dose curve); settings: ME-180 (cervical carcinoma) AP-1-bla reporter, beta-lactamase FRET ratio, 5 h; series mostly up to 76.8 µM
[11] = target: Retinoic acid receptor RXR-alpha (Homo sapiens) (UniProt P19793); assay: qHTS assay to identify small molecule agonists of the RXR signaling pathway (AID 1159527; calls by dose curve; also: nearly all actives have a fitted effect of over 35% in size; also: potency is read from the fitted curve at half-maximal effect); settings: HEK293T RXRa-UAS-bla, beta-lactamase ratio, 16 h; series mostly up to 76.8 µM
Chain of Retinoic acid receptor RXR-alpha (Homo sapiens) (P19793 whole entry, looked up): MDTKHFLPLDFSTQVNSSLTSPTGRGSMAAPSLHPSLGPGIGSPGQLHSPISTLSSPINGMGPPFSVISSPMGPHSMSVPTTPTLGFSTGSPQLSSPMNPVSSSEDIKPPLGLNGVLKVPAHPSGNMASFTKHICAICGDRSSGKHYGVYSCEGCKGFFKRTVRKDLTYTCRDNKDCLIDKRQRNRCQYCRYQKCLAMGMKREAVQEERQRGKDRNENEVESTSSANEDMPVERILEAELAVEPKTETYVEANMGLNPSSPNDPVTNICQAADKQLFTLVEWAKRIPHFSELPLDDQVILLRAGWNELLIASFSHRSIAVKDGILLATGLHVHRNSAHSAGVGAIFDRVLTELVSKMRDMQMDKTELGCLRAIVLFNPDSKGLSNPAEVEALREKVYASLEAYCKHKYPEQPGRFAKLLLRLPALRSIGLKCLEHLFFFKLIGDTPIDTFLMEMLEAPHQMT
Procedure, shortened: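 Agonist mode; 9-cis retinoic acid positive control. HEK 293T UAS-bla reporter cells, 2% charcoal-stripped FBS, 16 hr compound exposure at 37 C/5% CO2. LiveBLAzer B/G FRET substrate 2 hr RT; ex 405, em 460/530 nm.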

[12] = qHTS assay to identify small molecule agonists of the RXR signaling pathway - cell viability counter screen (AID 1159529); settings: RXR-alpha-bla HEK293T viability, CellTiter-Glo, 16 h; series mostly up to 76.8 µM; also: nearly all actives have a fitted effect of over 50% in size
Procedure, shortened: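 Luminescence from CellTiter-Glo (30 min, RT) measured viability in the same wells as the beta-lactamase reporter readout. Cells: GeneBLAzer RXR-alpha HEK 293T, 2% charcoal-stripped FBS. Compound exposure 16 hr, 37 C.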

[13] = qHTS assay to identify small molecule antagonists of the retinoid acid receptor (RAR) signaling pathway - cell viability counter screen (AID 1159551); settings: C3RL4 cells viability, ATP luminescence (CellTiter-Glo), 6 h; series mostly up to 92.4 µM; also: nearly all actives have a fitted effect of over 35% in size
Procedure, shortened: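 Luminescent ATP quantitation (CellTiter-Glo) gave cell viability in C3RL4 cells exposed to test chemicals for 6 h at 37 C alongside 1 uM final retinol.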

[14] = qHTS assay to identify small molecule antagonists of the retinoic acid receptor (RAR) signaling pathway (AID 1159552; also: nearly all actives have a fitted effect of over 50% in size); settings: C3RL4 RARE luciferase reporter, retinol-stimulated, 6 h; series mostly up to 92.4 µM
Procedure, shortened: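 Luminescence from a RARE luciferase reporter in C3RL4 cells served as read-out. Cells received compounds together with 1 uM final retinol and incubated 6 hr at 37 C before detection reagent was added for 30 min at room temperature.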

[15] = qHTS assay to identify small molecule agonists of the retinoic acid receptor (RAR) signaling pathway (AID 1159553); settings: C3RL4 RARE luciferase reporter, agonist, 6 h; series mostly up to 73.3 µM
Procedure, shortened: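 Luminescence from a RARE-driven luciferase reporter in C3RL4 cells served as the read-out, measured after 30 min with detection reagent at room temperature. Compounds in DMSO were applied for 6 hr at 37 C following overnight seeding.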

[16] = qHTS assay to identify small molecule antagonists of the estrogen related receptor (ERR) signaling pathway from Tox21 library - cell viability counter screen (AID 1224834); settings: ERR reporter cells viability, CellTiter-Fluor, 17.5 h; series mostly up to 92.4 µM; also: nearly all actives have a fitted effect of over 30% in size
Procedure, shortened: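 Fluorescence from CellTiter-Fluor gives the viability read-out, taken 30 min after reagent addition. Before that, ERR cells seeded 6 h earlier were incubated with compounds for 17.5 h at 37 C.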

[17] = target: Luciferin 4-monooxygenase (Photinus pyralis) (UniProt P08659); assay: qHTS assay to identify small molecule inhibitors of firefly luciferase (AID 1224835); also: nearly all actives have a fitted effect of over 25% in size; settings: purified P. pyralis luciferase, luminescence inhibition; series mostly up to 115 µM
Chain of Luciferin 4-monooxygenase (Photinus pyralis) (P08659 whole entry, looked up): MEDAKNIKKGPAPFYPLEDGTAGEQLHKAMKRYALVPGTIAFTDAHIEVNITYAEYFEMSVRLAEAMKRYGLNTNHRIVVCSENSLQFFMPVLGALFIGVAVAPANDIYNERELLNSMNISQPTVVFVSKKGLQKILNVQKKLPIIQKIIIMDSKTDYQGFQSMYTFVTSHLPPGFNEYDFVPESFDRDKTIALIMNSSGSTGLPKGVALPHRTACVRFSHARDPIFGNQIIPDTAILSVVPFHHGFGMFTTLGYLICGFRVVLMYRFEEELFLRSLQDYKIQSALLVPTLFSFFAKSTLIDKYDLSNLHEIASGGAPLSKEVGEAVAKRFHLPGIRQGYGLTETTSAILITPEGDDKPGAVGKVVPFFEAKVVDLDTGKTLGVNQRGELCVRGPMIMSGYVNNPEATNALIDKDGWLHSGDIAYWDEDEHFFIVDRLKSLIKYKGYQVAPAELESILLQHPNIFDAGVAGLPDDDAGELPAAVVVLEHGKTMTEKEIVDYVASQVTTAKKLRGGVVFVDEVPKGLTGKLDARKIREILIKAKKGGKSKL
Procedure, shortened: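 Quantitative HTS format; KM concentrations of both substrates. Purified P. pyralis FLuc activity quantified from luminescence images.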

[18] = target: Nuclear receptor subfamily 1 group I member 3 (Homo sapiens) (UniProt Q14994); assay: qHTS assay to identify small molecule antagonists of the constitutive androstane receptor (CAR) signaling pathway (AID 1224838); settings: HepG2-CYP2B6-hCAR luciferase, CITCO-stimulated, 24 h; series mostly up to 92.4 µM;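 also: HepG2 cells stably expressing hCAR with CYP2B6 luciferase reporter stimulated by CITCO; nearly all actives have a fitted effect of over 40% in size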
Chain of Nuclear receptor subfamily 1 group I member 3 (Homo sapiens) (Q14994 whole entry, looked up): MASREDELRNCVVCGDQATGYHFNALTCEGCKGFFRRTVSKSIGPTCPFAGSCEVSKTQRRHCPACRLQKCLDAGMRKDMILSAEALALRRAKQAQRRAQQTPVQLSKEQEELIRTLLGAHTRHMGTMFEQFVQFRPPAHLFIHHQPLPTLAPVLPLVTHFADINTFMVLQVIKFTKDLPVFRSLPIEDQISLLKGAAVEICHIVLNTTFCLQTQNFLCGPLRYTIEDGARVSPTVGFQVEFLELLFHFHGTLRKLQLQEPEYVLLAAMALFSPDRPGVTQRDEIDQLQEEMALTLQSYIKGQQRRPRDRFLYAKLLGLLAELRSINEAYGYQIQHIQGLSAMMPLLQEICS
Procedure, shortened: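 HepG2-CYP2B6-hCAR cells; 4 h pre-incubation; cpd (15 conc) + CITCO 50 nM final; 24 h, 37 C/5% CO2; ONE-Glo, luminescence.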

[19] = qHTS assay to identify small molecule agonists of the constitutive androstane receptor (CAR) signaling pathway - cell viability counter screen (AID 1224836); settings: HepG2-CYP2B6-hCAR viability, CellTiter-Fluor, 23 h, PK11195 added to every well; series mostly up to 92.4 µM; also: nearly all actives have a fitted effect of over 45% in size
Procedure, shortened: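 Viability read-out: CellTiter-Fluor fluorescence after 23 h compound exposure at 37 C/5% CO2 in double-stable HepG2-CYP2B6-hCAR cells, with PK11195 present at 0.75 uM final; compounds tested in 15-point titration.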

[20] = qHTS assay to identify small molecule antagonists of the constitutive androstane receptor (CAR) signaling pathway - cell viability counter screen (AID 1224837); settings: HepG2-CYP2B6-hCAR viability, CellTiter-Fluor, 23 h, co-treated with 50 nM CITCO; series mostly up to 92.4 µM; also: nearly all actives have a fitted effect of over 45% in size
Procedure, shortened: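 HepG2-CYP2B6-hCAR cells, 2500/well, 4 hr pre-incubation; compound titration, 15 conc.; CITCO 50 nM final; 23 hr, 37 C/5% CO2; CellTiter-Fluor, fluorescence intensity.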

Measured: Potency

Cc1ccc(C)c([N+](=O)[O-])c1
not listed: [19] | [20]
inactive: all other assays above

CC(C)C1OCCN1CCOC(=O)NCCCCCCNC(=O)OCCN1CCOC1C(C)C (stereo not given)
not listed: [9]
inactive: all other assays above

C=CCCCCCCCCC(=O)OCCCC
not listed: [19]
inactive: all other assays above

CC(C)c1ccc(C=O)cc1
active: [11] 43.6 µM
not listed: [9]
inactive: all other assays above

CCOc1cccc(N)c1
not listed: [9]
inactive: all other assays above

C=CC(=O)OCC1CCCO1 (stereo not given)
not listed: [9]
inactive: all other assays above

CC(=O)O[C@H]1C[C@@H]2CC[C@@]1(C)C2(C)C
not listed: [9] | [20]
inactive: all other assays above

C=CCN1C[C@H](C(=O)N(CCCN(C)C)C(=O)NCC)C[C@@H]2c3cccc4[nH]cc(c34)C[C@H]21
not listed: [9]
inactive: all other assays above
